Among the test systems are SR leukemia; RPMI-8226 leukemia; OVCAR-8 ovarian; OVCAR-5 ovarian; OVCAR-4 ovarian; SK-OV-3 ovarian; IGROV1 ovarian; OVCAR-3 ovarian; HS 578T breast; NCI/ADR-RES ovarian; T-47D breast; BT-549 breast; MDA-MB-435 melanoma; SW-620 colon; MCF7 breast; HCT-116 colon; HCC-2998 colon; KM12 colon.
Holding throughout (assay): NCI-60 one-dose screen, 48 h (100 = growth as untreated, 0 = no growth, -100 = all killed)
What all share (conditions): 10 µM unless noted

Experimental findings from PubChem BioAssay (NCI) are described below.

About 83,000 compounds went through this panel and 20% of them were active in at least one assay; those are over-represented in the sample as a whole.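 Testing used 96-well plates and a 48-hour single-concentration exposure. Example: -40 means 40% of the starting cells died.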 A number with no mark means an inactive call. Active and inactive are the calls of the source. Rule for the calls: active = growth percent below 10; inactive = the rest.

On to `N#Cc1c(-c2ccco2)nc2c(c(-c3ccccc3)nn2-c2ccccc2)c1-c1ccc(O)cc1`, for which the growth was 19.7% in the experiment with SR leukemia; 55.3% in the experiment with RPMI-8226 leukemia; 55.2% in the experiment on OVCAR-8 ovarian; 93.4% with OVCAR-5 ovarian; 77.7% with OVCAR-4 ovarian; 46.4% in the experiment with SK-OV-3 ovarian. Besides, the growth was 84.2% with IGROV1 ovarian; 86% in the experiment with OVCAR-3 ovarian; 53.8% in the experiment on HS 578T breast; 76.4% in the experiment with NCI/ADR-RES ovarian; 18.5% in the experiment with T-47D breast; 64.7% in the experiment with BT-549 breast. In addition, the growth with MDA-MB-435 melanoma is 62.1%; in the experiment with SW-620 colon it was 48%; in the experiment on MCF7 breast, 47.3%; in the experiment on HCT-116 colon, 36.9%; in the experiment on HCC-2998 colon it was 91.5%; in the experiment on KM12 colon it was 43%.
For the compound `CCOC(=O)c1ccc2c(c1)[n+](=O)c(C(=O)C1CCCS1)c(C(F)(F)F)n2[O-]` (centres undefined), the growth was -42.8% (active) in the experiment with SR leukemia; -45.3% (active) with RPMI-8226 leukemia; -36.4% (active) in the experiment with OVCAR-8 ovarian; -79.8% (active) in the experiment with OVCAR-5 ovarian; -83.3% (active) in the experiment on OVCAR-4 ovarian; -97.6% (active) with SK-OV-3 ovarian. Moreover, the growth in the experiment on IGROV1 ovarian is -60.3% (active); in the experiment on OVCAR-3 ovarian it was -96.6% (active); with HS 578T breast, -10.8% (active); in the experiment on NCI/ADR-RES ovarian it was -70.4% (active); in the experiment on T-47D breast it was -70.5% (active); with BT-549 breast, -93.4% (active). Besides, the growth was -80.5% (active) in the experiment on MDA-MB-435 melanoma; -82.4% (active) with SW-620 colon; -68.1% (active) in the experiment on MCF7 breast; -96.2% (active) with HCT-116 colon; -89% (active) in the experiment with HCC-2998 colon; -90.4% (active) with KM12 colon.
On to `C=C(C)[C@@H]1CC[C@]2(C(=O)O)CC[C@]3(C)[C@H](CC[C@@H]4[C@@]5(C)C/C(=C/c6cccc(I)c6)C(=O)C(C)(C)[C@@H]5CC[C@]43C)[C@@H]12`, for which the growth was 24% in the experiment with SR leukemia; 9.91% (active) in the experiment on RPMI-8226 leukemia; 20.5% with OVCAR-8 ovarian; 81.3% in the experiment on OVCAR-5 ovarian; 3.26% (active) with OVCAR-4 ovarian; 24.2% in the experiment on SK-OV-3 ovarian. The growth in the experiment on IGROV1 ovarian is 47.6%; in the experiment with OVCAR-3 ovarian it was 5.15% (active); with HS 578T breast it was 43.9%; in the experiment with NCI/ADR-RES ovarian, 31.5%; in the experiment on T-47D breast, 4.75% (active); in the experiment with BT-549 breast, 35.3%. Also, the growth in the experiment on MDA-MB-435 melanoma was 32.1%; in the experiment with SW-620 colon, 17.9%; in the experiment with MCF7 breast, 19.6%; with HCT-116 colon, 5.1% (active); in the experiment with HCC-2998 colon, 28.8%; in the experiment with KM12 colon it was 15.1%.
With `COc1ccc(-c2n[nH]nc2-c2cc3ccccc3s2)cc1O`, the growth in the experiment on SR leukemia is 18.6%; in the experiment on RPMI-8226 leukemia it was 21.1%; with OVCAR-8 ovarian it was 27.7%; in the experiment on OVCAR-5 ovarian, 38.2%; in the experiment on OVCAR-4 ovarian it was 52.4%; in the experiment with SK-OV-3 ovarian, 15.5%. Moreover, the growth with IGROV1 ovarian was 49%; in the experiment on OVCAR-3 ovarian, 16.1%; in the experiment with HS 578T breast it was 18.3%; in the experiment on NCI/ADR-RES ovarian, 13.5%; with T-47D breast it was 43.8%; in the experiment with BT-549 breast it was 24.1%. The growth with MDA-MB-435 melanoma is -32.9% (active); in the experiment on SW-620 colon, 26.6%; with MCF7 breast, 19.7%; with HCT-116 colon it was 18.2%; in the experiment on HCC-2998 colon it was 29.2%; with KM12 colon, 22.7%.
In the case of `O=C1OC(c2ccc(Cl)c(Cl)c2)=C/C1=C/c1cccc([N+](=O)[O-])c1`, the growth with SR leukemia was 117%; with RPMI-8226 leukemia, 99%; with OVCAR-8 ovarian, 99.4%; in the experiment on OVCAR-5 ovarian it was 96.1%; in the experiment with OVCAR-4 ovarian, 116%; in the experiment on SK-OV-3 ovarian it was 96.5%. The growth with IGROV1 ovarian was 81.8%; with OVCAR-3 ovarian, 111%; with HS 578T breast, 97.7%; in the experiment with NCI/ADR-RES ovarian, 104%; with T-47D breast, 96.7%; in the experiment on BT-549 breast it was 111%. Moreover, the growth with MDA-MB-435 melanoma is 104%; in the experiment with SW-620 colon, 102%; in the experiment on MCF7 breast, 101%; in the experiment with HCT-116 colon, 86.5%; with HCC-2998 colon it was 103%; with KM12 colon, 104%.
Take `O=C1/C(=C\c2ccc(Br)o2)SC(=S)N1CCc1ccc(O)cc1`: the growth in the experiment on SR leukemia was 66.9%; with RPMI-8226 leukemia, 26.6%; in the experiment with OVCAR-8 ovarian, 97.2%; in the experiment on OVCAR-5 ovarian, 80%; with OVCAR-4 ovarian, 65.3%; with SK-OV-3 ovarian, 86.5%. Further, the growth in the experiment with IGROV1 ovarian was 62.6%; in the experiment on OVCAR-3 ovarian it was 62.9%; with HS 578T breast, 93.2%; in the experiment on NCI/ADR-RES ovarian, 98.7%; in the experiment with T-47D breast it was 57.7%; with BT-549 breast it was 76.4%. The growth was 71.3% in the experiment on MDA-MB-435 melanoma; 102% with SW-620 colon; 33.4% in the experiment on MCF7 breast; 77.7% with HCT-116 colon; 119% in the experiment with HCC-2998 colon; 19.5% with KM12 colon.
Consider `CC(C)(C)c1cc(-n2c(-c3ccc(Cl)cc3)nc3cc(C(=O)Nc4ccc(Cl)cc4)ccc32)n[nH]1`, for which the growth in the experiment on SR leukemia was 70.3%; in the experiment on RPMI-8226 leukemia, 51.1%; in the experiment with OVCAR-8 ovarian, 61.6%; in the experiment with OVCAR-5 ovarian, 93%; in the experiment with OVCAR-4 ovarian, 56.4%; in the experiment with SK-OV-3 ovarian it was 99.8%. For the same compound, the growth is 40.3% in the experiment with IGROV1 ovarian; 45.8% with OVCAR-3 ovarian; 55.8% with HS 578T breast; 40.4% in the experiment on NCI/ADR-RES ovarian; 25.2% in the experiment with T-47D breast; 58.7% in the experiment with BT-549 breast. Besides, the growth with MDA-MB-435 melanoma is 73.3%; with SW-620 colon it was 55.9%; in the experiment on MCF7 breast, 38.5%; with HCT-116 colon, 28.2%; with HCC-2998 colon, 63.9%; in the experiment with KM12 colon, 25.9%.
Regarding `O=C1c2ccccc2NC(c2cn(-c3ccccc3)nc2-c2cccs2)N1Cc1ccccc1` (centres undefined), the growth was 66.8% in the experiment with SR leukemia; 76.2% in the experiment with RPMI-8226 leukemia; 90.3% with OVCAR-8 ovarian; 90% in the experiment with OVCAR-5 ovarian; 87.1% in the experiment with OVCAR-4 ovarian; 84% in the experiment on SK-OV-3 ovarian. Further, the growth with IGROV1 ovarian was 69.3%; with OVCAR-3 ovarian, 89.3%; with HS 578T breast, 94.3%; in the experiment on NCI/ADR-RES ovarian, 73.2%; with T-47D breast, 54.9%; in the experiment with BT-549 breast it was 88.5%. Besides, the growth was 97.5% with MDA-MB-435 melanoma; 97.3% in the experiment with SW-620 colon; 72% with MCF7 breast; 65.9% with HCT-116 colon; 95.1% with HCC-2998 colon; 83.7% with KM12 colon.
